This excerpt belongs to a sample that is enriched for hits.
Shiga toxin inh: blocks Shiga toxin action in Vero cells; Vero cells, Shiga toxin protein synthesis inhibition reporter; actives 9.2% (n = 290,000); inhibition, % at 38.7 µM; AID 2315; in the data active means inhibition mostly above about 28%, no sharp cut-off; inactive means mostly below about 43%; further: 0% is about no effect
CHX counter: counter-screen for Shiga toxin inhibitors: cycloheximide protein synthesis inhibition. cell reporter, cycloheximide protein synthesis inhibition counterscreen. max response, %. actives 12% (n = 300,000); in the data active means max response mostly above about 13%, no sharp cut-off; inactive means mostly below about 14%; further: read at 38.3 µM for the half of the compounds with a filed dose; 0% is about no effect
NS1 inh: influenza NS1 inhibition; Potency, µM (highest dose often 46.1 µM), for inactives: top-dose activity, positive = more growth; actives 0.4% (n = 270,000); calls by dose curve; further: potency means the concentration at half of the fitted maximal effect; actives are rising curves; nearly all actives have a fitted effect of over 50% in size
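Read-out: OD600 growth recovery of NS1-expressing budding yeast. Cells grown overnight at 30C in -URA glucose medium, washed, resuspended and diluted 1:100 in 2% galactose assay medium, pH 6.0. Same strain lacking NS1 served as positive control.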
AmpC inh no detg: AmpC beta-lactamase inhibition without detergent; P00811; AmpC nitrocefin hydrolysis, absorbance 480 nm, 0.0001% Triton; Potency, µM (series often up to 57.1 µM), for the others: at the highest dose activity change, negative = inhibition, usual class: inhibitors; actives 0.52% (n = 330,000); AID 485341;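 further: potency means the concentration at half of the fitted maximal effect; plate controls were no compound for no effect and no enzyme for full effect; nearly all actives have a fitted effect of over 20% in size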
Target sequence (P00811 whole entry, looked up): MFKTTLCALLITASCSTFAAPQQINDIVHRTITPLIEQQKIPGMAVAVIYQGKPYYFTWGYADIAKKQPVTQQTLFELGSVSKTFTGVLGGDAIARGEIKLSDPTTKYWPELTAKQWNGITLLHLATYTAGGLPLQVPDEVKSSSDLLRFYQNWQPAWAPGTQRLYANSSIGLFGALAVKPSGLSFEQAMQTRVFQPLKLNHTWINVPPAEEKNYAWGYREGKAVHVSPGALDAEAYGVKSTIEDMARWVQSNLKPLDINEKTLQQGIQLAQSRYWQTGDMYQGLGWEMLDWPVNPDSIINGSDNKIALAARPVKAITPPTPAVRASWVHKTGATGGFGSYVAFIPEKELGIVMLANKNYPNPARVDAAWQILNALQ
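AmpC (5.3 nM in the dispensed reagent) in 20 mM phosphate pH 7.0 with 0.01% (detergent screen) or 0.0001% Triton X-100 was preincubated with compounds for 15 min at room temperature. Nitrocefin was then added from an 800 uM solution, and hydrolysis was followed at 480 nm.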
AmpC inh detg: AmpC beta-lactamase inhibition with detergent present; P00811; AmpC hydrolysis of nitrocefin, absorbance 480 nm, 0.01% Triton; Potency, µM (highest dose often 114 µM), without a hit: at the top dose activity change, negative = inhibition, most hits filed as inhibitors; actives 0.041% (n = 370,000);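 further: potency means the concentration at half of the fitted maximal effect; 0% = no-compound wells and -100% = no-enzyme wells; nearly all actives have a fitted effect of over 25% in size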
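20 mM phosphate pH 7.0 + 0.01% (detergent screen) or 0.0001% Triton X-100; 5.3 nM AmpC reagent; cpd preinc 15 min RT; nitrocefin (800 uM stock) to start; A480 q20 s × 4 min; Activity was normalised to no-enzyme and no-compound control wells.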
The depositor's hits bear a star; ? = inconclusive; / = not tested or not shown; + = active, no number; [ ] = remark or other dose. Unless noted, the call rests on the fitted dose curve; in most records, active means well fitted curve in the direction sought with a large enough effect; inconclusive means small, poorly fitted or top-dose-only effect, or another doubt; inactive means no such curve, though single readings can be large; an effect the other way counts as inactive or inconclusive.

SMILES	Shiga toxin inh	CHX counter	NS1 inh	AmpC inh no detg	AmpC inh detg
COc1ccc(OCC(=O)Nc2ccc3c(c2)nc(CCNC(C)=O)n3C)cc1	-21.1	-0.8	0.7%	-10.2%	-3.3%
CCN(CC)CCN(C(=O)c1ccc2ccccc2c1)c1nc2cc3c(cc2s1)OCO3	-6.6	-2.6	-53.4%	-3.6%	-7.4%
CCOC(=O)Cc1csc(NC(=O)C(NC(=O)C2CCC(C)CC2)C(C)C)n1 (stereo unspecified)	30.0	-0.5	-2.2%	21.3%	4.4%
CCCN1CCC(NC(=S)Nc2ccc([N+](=O)[O-])cc2)CC1	25.7	10.2*	3.3%	-26.0%	-3.5%
O=C(NCc1ccco1)C(c1ccco1)N(Cc1cccs1)C(=O)Cn1nnc2ccccc21 (stereo unspecified)	51.5*	19.1*	9.5%	-13.3%	-5.7%
c1csc(Cn2nnnc2CN2CCN(c3nc4ccccc4s3)CC2)c1	-12.8	-2.2	-43.0%	54.0%	?
CC1CCN(c2nc3ccc(C(=O)NCCCN4CCCCC4C)cc3s2)CC1 (stereo unspecified)	34.2*	29.3*	-6.8%	17.5%	-11.7%
O=Cc1ccc(N2CCCC2)o1	8.5	-1.6	/	-12.5%	4.7%
COc1ccc2c(c1OC)C(=O)N(c1nccs1)C2	66.5	33.7*	-87.1%	-8.6%	-13.5%
CCc1ccc(NC(=O)Cn2ncc3c(C)n(Cc4cccc(Cl)c4)c(C)c3c2=O)cc1	/	/	/	/	1.0%
O=C(c1ccc2nc(Cc3ccccc3F)oc2c1)N1CC[C@H](O)C1	38.9*	29.5*	-4.0%	-1.3%	-8.8%
Cc1ccc(OCC(=O)N2CCCCCCC2)cc1	60.9	15.9*	-2.4%	-4.1%	-6.3%
N#C/C(=C\c1ccc(N2CCCCC2)o1)C(=O)Nc1cccc(Br)c1	105.7*	58.2*	29.2%	-19.0%	-0.6%
CSc1nn(Cc2ccc(F)cc2)c(N)c1S(=O)(=O)c1ccc(Cl)cc1	/	/	/	/	3.4%
O=C(NNC(=S)NC1CCCCC1)c1ccc(Cl)s1	38.9	21.0*	3.0%	-0.2%[2.29 µM]	1.0%
CC(=O)N1CCC(N(C(=O)Nc2ccc(C)c(F)c2)C(C)C)CC1	/	/	/	/	-3.0%
CCN(CC)S(=O)(=O)c1ccc2c(c1)N(CC(=O)Nc1c(C)cccc1C)C(=O)CO2	/	/	/	/	-6.3%
Oc1ccc(/C=N/Nc2ncc(Cl)cc2Cl)cc1	111.3*	50.3*	-7.5%	-20.4%	-0.2%
CC1(C)Cc2c(sc(NC(=O)c3ccc(Br)o3)c2C#N)CO1	70.7*	45.5*	-5.8%	-15.4%	-10.5%
Cc1cccc(NC(=O)N2CCN(Cc3ccccc3)CC2)c1	+	21.1*	-6.2%	-7.3%	-7.7%
O=C(COc1cccc(Cl)c1)N1CCC(c2nc3ccccc3o2)CC1	/	/	/	/	6.8%
Cc1nn(C(=O)c2ccc(Cl)cc2)c(C)c1S(=O)(=O)N1CCOCC1	/	/	/	/	-0.8%
CCC/C=N/NC(=O)c1cc(-c2ccccc2)nc2ccccc12	-12.0	-6.0	-4.0%	-49.2%	-4.6%
CNC(=O)N(O)C1N(/N=C/c2cc(Br)ccc2O)C(=S)SC1(C)C (stereo unspecified)	36.5	15.2*	-4.5%	-3.2%	3.5%
N#C/C(=C\c1ccc(F)c(Br)c1)C(=O)NC1CC1	42.1*	29.9*	-3.9%	-20.6%	5.8%
SMILES	Shiga toxin inh	CHX counter	NS1 inh	AmpC inh no detg	AmpC inh detg
O=C(CC1(CC(=O)N2CCOCC2)CCCC1)Nc1ccc(F)cc1	/	/	/	-4.5%	/
COCCCN(C(=S)NC(=O)c1ccc(Br)cc1)c1c(N)n(Cc2ccccc2)c(=O)[nH]c1=O	1.5	-1.7	/	5.62µM*	-1.6%
O=C(O)Cc1ccc2ocnc2c1	9.2	-1.4	14.4%	-12.8%	?
CC1CCN(C(=O)CN2c3ccc(C(C)C)cc3-c3ccccc3S2(=O)=O)CC1	/	/	/	/	22.7%
CCOc1ccccc1NC(=O)c1c(NC(=O)c2cccc(C)c2)sc2c1CCC2	/	/	/	/	14.6%
O=C(O)c1ccc(S(=O)(=O)c2ccc3c(c2)C(=O)N(NC(=O)c2ccccc2)C3=O)cc1	58.8	6.7	/	-20.0%	-5.0%
Cc1ccc(Nc2nc(C(=O)NCC3CCCO3)cs2)cc1 (stereo unspecified)	50.6*	24.0*	-52.8%	-8.1%	4.7%
CNC(=O)COC(=O)c1cc(-c2ccccc2)nn1-c1ccccc1	-7.0	-4.9	/	34.8%	4.6%
Cc1ccc(C(=O)NCCc2ccc(S(N)(=O)=O)cc2)cc1-n1cnc2cccnc21	/	/	/	/	0.1%
CCN(c1ccccc1)c1nnc(NC(=O)Nc2ccccc2F)s1	/	/	/	/	5.3%
Cc1ccc(OCC(=O)OCc2cc(=O)n3ccsc3n2)cc1C	/	/	/	/	17.1%
O=C(NCC(c1cccnc1)N1CCN(Cc2ccccc2)CC1)C(=O)Nc1ccc(Cl)cc1 (stereo unspecified)	/	/	/	/	23.3%
CCOC(=O)CSc1nc(C)cc(C)c1C(N)=O	-12.7	-6.0	/	-5.9%	-1.6%
Cc1ccc(NC(=O)C2CCC(CNS(=O)(=O)c3ccc4c(c3)CCCC(=O)N4)CC2)cc1F (stereo unspecified)	/	/	/	/	1.3%
CCS(=O)(=O)n1nc(-c2ccc(Cl)cc2)nc1SCc1ccccc1	59.8*	19.0*	0.0%	-28.2%	0.9%
O=C(NCCCN1CCOCC1)c1ccc2nc(Cc3ccccc3F)oc2c1	23.3	21.7*	-8.3%	-1.1%	-10.1%
Cc1cc(-n2c(C)cc(C(=O)CN3C(=O)NC4(CCCC4)C3=O)c2C)no1	22.9	26.8*	-6.3%	18.5%	-4.0%
Cc1ccc(SCC(=O)Nc2cccc(C(=O)NC(C)(C)C)c2)cc1	13.6	2.2	7.5%	-18.9%	?
O=C(NCc1ccccn1)Nc1cccc(Cl)c1	43.4*	29.3*	-22.8%	-26.3%	-16.4%
COc1ccc2c(CC(=O)OCC(=O)Nc3ccc(C)cc3)coc2c1	/	/	/	-33.3%	-13.8%
Cc1nc2ccccn2c1C(=O)N/N=C/c1ccc2c(c1)OCO2	88.3*	59.2*	-2.6%	-16.5%	?
COc1ccccc1NC(=O)Nc1nc(CC(=O)NCc2ccc(F)cc2)cs1	/	/	/	-26.6%	?
CCOc1cc(-c2nc3ccccc3s2)ccc1O	64.7*	55.5*	-38.9%	-1.4%	7.0%
O=c1[nH]c(COc2ccccc2)nc2ccccc12	48.7*	24.9*	-5.0%	-3.9%	-6.3%
CCN1C(=O)C(=O)N(CC(=O)NC(C)CCc2ccccc2)C1=O (stereo unspecified)	/	/	/	-16.8%	?
O=C(N/N=C1\CC2CC=CC12)c1ccccc1Cl (stereo unspecified)	85.5*	21.1*	/	-15.9%	6.0%
Cc1cc(NC(=O)CN2CCOCC2)n(-c2nc3ccccc3s2)n1	42.9	-1.1	-9.1%	/	-1.0%
COc1ccccc1C(=O)Nn1cnc2ccccc2c1=O	49.2*	23.7*	-20.2%	-13.4%	-2.0%
Cc1cc2nc(-c3ccc(SCc4ccccc4C#N)nc3)[nH]c2cc1C	45.6*	34.3*	18.4%	-39.1%	-4.7%
COc1ccc(/C=N/Nc2nncc3ccccc23)cc1	9.1	25.3*	-9.0%	5.7%	-11.6%
